Screening data as filed in PubChem BioAssay.
The entries come from a sample that favours hits as a whole.
ERK EGF block = inhibitors of EGF-stimulated ERK signaling pathway. HEK293-V1b, EGF-stimulated phospho-ERK AlphaScreen. Potency, µM (doses to about 11.5 µM), most hits filed as inhibitors. AID 1454. 130,000 tested, 0.41% active; active = well fitted inhibition curve with a large enough effect; also: nearly all actives have a fitted effect of over 55% in size
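V1b-HEK293, 1% FBS o/n; cpd 30 min 37C; EGF 25 nM final, 5 min; lyse 10 min; AlphaScreen beads 5 h RT. Normalized DMSO basal vs EGF max; Hill AC50.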
Numbers stand for hits; 0 = inactive.

SMILES	ERK EGF block
N#Cc1ccc(CS(=O)(=O)c2ccccc2)cc1	0
CCN1/C(=C\C=C(C(C)=O)C(C)=O)Sc2ccccc21	0
CCCCCCN(C(=O)CCCCCN1C(=O)NC(C2CCCCC2)C(C(=O)OCc2ccccc2)=C1C)C(C(=O)NCCCC)c1ccc(OCC(=O)OC)c(C(=O)OC)c1 (configuration not stated)	0
O=S(=O)(c1ccccc1)N1CCC2(CCCN(Cc3nccs3)C2)CC1	0
Cc1csc2ncnc(N3CCN(C(=O)Nc4ccc(OC(F)(F)F)cc4)CC3)c12	28µM
COc1ccc2cnoc(=O)c2c1OC	0
CC1=NN(c2ccc(C(=O)OC(C)C)cc2)C(=O)/C1=C\C=C\c1ccco1	0
O=C(Nc1nc2c(s1)CCCC2)c1ccc(S(=O)(=O)N2CCCc3ccccc32)cc1	0
COC(=O)c1ccc(C(NC(=O)OCc2ccccc2)/C(I)=C/[C@@H](C)C(=O)Nc2ccccc2)cc1 (some centres not stated)	0
COc1ccc(Nc2c(-c3ccc(C)cc3)nc3cnccn23)cc1	0
O=C1C(Nc2ccccc2)=C(NS(=O)(=O)c2ccccc2)C(=O)c2ccccc21	0
O=C(c1cccc(F)c1)N1CCC[C@@]2(CCN(c3ccccc3)C2)C1	0
O=c1cc(-c2ccccc2)oc2cc(O[C@@H]3O[C@H](CO)[C@@H](O)[C@H](O)[C@H]3O)c(O)c(O)c12	0
O=[N+]([O-])c1ccc(Sc2cccc[n+]2[O-])c2nonc12	25µM
c1cncc(CNc2ncnc3ccc(-c4cccnc4)cc23)c1	0
Cc1ccccc1S(=O)(=O)Nc1ncnc2scc(-c3ccccc3)c12	0
CN(C)c1ccc(C(=S)Nc2ccccc2)cc1	0
Cn1c(=O)c(Nc2ccc(O)cc2)c2c3c(cccc31)C(=O)c1ccccc1-2	28µM
O=C(Nc1ccccc1)N1CCCC2(CCNCC2)C1	0
CCC(/C=C/C(C)C1CCC2C3CCC4=CC(=O)CC[C@@]4(C)C3CC[C@@]12C)C(C)C (some centres not stated)	0
CC1(C)CC(N(Cc2ccc(F)cc2)C(=O)c2ccc(F)cc2)CCO1 (configuration not stated)	0
CN(C)c1ccnc(Nc2ccccc2)c1C#N	0
CCCCC[C@H](O)/C=C/C=C/C/C=C\CCCC(=O)O	0
Cc1ccnc(NC(=O)c2sc3cc(Cl)ccc3c2Cl)c1	0
CN1Cc2c(N3CCOCC3)nc3sc(C(=O)c4ccc(Br)cc4)c(N)c3c2CC1(C)C	35µM
SMILES	ERK EGF block
Cc1c(NC2=CC(=O)CC(C)(C)C2)ccc([N+](=O)[O-])c1C	0
CS(=O)(=O)c1ccc([C@H](O)[C@H](CF)NC(=O)C(Cl)Cl)cc1	0
CC1=C/C(=N\Nc2ccccc2[N+](=O)[O-])CC(C)(C)C1	13µM
CCOC1=NN(c2ccccc2)C(=O)/C1=C\N(C)C	0
CC(C)CN(C(=O)COC(=O)c1c(Cl)ccc(Cl)c1Cl)C1CCS(=O)(=O)C1 (configuration not stated)	0
CC1(C)Cc2c(c(N3CCOCC3)nc3sc(C(=O)N4CCCCC4)c(N)c23)CO1	0
Cc1ccc2c(Cl)c(C(=O)Nc3ccc4c(c3)OCO4)sc2c1	0
COc1cc(C(=O)NNC(=O)c2ccc(NC(=O)C(C)(C)C)cc2)cc(OC)c1OC	0
Cc1cccc(C(=O)Nc2ccc(C(=O)/C=C/c3cccnc3)cc2)c1	0
COc1ccc(COC2OC[C@]3(C)[C@H]4C5=C(CN3C(=O)OC(C)(C)C)[C@H](C)C(CO)C(CO)C5CC[C@@H]24)cc1 (some centres not stated)	0
CC1=NN(c2ccc([N+](=O)[O-])cc2)C(=O)/C1=C\N(C)C	0
CC(C)[C@@H](CC(=O)N[C@@H]1CCCC[C@H]1C(=O)N[C@H](CC(=O)N[C@@H](CCC(=O)O)CC(=O)O)Cc1ccccc1)NC(=O)C[C@H](Cc1c[nH]c2ccccc12)NC(=O)[C@@H]1CCCC[C@H]1N	0
C=CCC(C)(Nc1ccccc1)C(=O)OCC (configuration not stated)	0
COc1ccc2cc(S(=O)(=O)N3CCCCCC3)ccc2c1	0
COc1cccc(NCc2cc(=O)oc3cc(-c4ccccc4)c(O)cc23)c1	28µM
Cc1ccc(C(=O)c2cc3ccccc3o2)cc1[N+](=O)[O-]	22µM
O=c1cnc2cnc(OCc3ccccc3)nc2n1Cc1ccc(F)cc1	0
COc1ccc(NC(=O)N2CC3(CCNCC3)C2)cc1	0
CCCCCCCCCCCCCc1ccco1	0
COc1cccc(/C=N/NC(=O)CNC(=O)COc2ccccc2)c1O	0
O=C(N/N=C/c1cccnc1)c1ccccc1OCc1cccc(Br)c1	0
CC(=O)OC1CCC2(C)C(=CC=C3C2CCC2(C)C3CCC2C(C)/C=C/C(C)C(C)C)C1(C)C (configuration not stated)	0
CC(C)C[C@@H](CC(=O)N[C@@H](CCC(=O)O)CC(=O)O)NC(=O)[C@@H]1CCCC[C@H]1NC(=O)C[C@@H](NC(=O)C[C@H](Cc1ccccc1)NC(=O)[C@@H]1CCCC[C@H]1N)C(C)C	0
O=c1cc(CN2CCN(c3cccc(Cl)c3)CC2)c2cc(O)c(-c3ccccc3)cc2o1	0
COc1ccccc1/C=C\C(=O)OC[C@@H]1CCCN2CCCC[C@H]12	0
SMILES	ERK EGF block
COc1ccc(C2C(C#N)=C(N)Nc3nc4ccccc4n32)cc1 (configuration not stated)	0
CCN1/C(=C/c2cc[n+](C)cc2)C=Cc2cc(C)ccc21	16µM
CCN(CC)c1ccc(NC2CC(=O)N(CCc3ccc(OC)cc3)C2=O)cc1 (configuration not stated)	35µM
O=c1ccc2[n+]([O-])c3ccc(O)cc3oc-2c1	16µM
Cc1ccc2c(c1)S/C(=C/c1ccc[n+](C)c1)N2CCO	0
COC(=O)C1(C)C=C(Nc2ccc(OC)cc2)C(=O)N1c1ccc(OC)cc1 (configuration not stated)	0
COc1cc([C@@H]2c3cc4c(cc3[C@@H](O[C@@H]3O[C@H]5CO[C@@H](C)O[C@@H]5[C@@H](O)[C@H]3O)[C@@H]3COC(=O)[C@@H]23)OCO4)cc(OC)c1O	0
CC(C1CCCC(=O)C1)[N+](=O)[O-] (configuration not stated)	0
O=C(OCC1OC(OC(=O)c2cc(O)c(O)c(OC(=O)c3cc(O)c(O)c(O)c3)c2)[C@@H](OC(=O)c2cc(O)c(O)c(OC(=O)c3cc(O)c(O)c(O)c3)c2)C(OC(=O)c2cc(O)c(O)c(OC(=O)c3cc(O)c(O)c(O)c3)c2)C1OC(=O)c1cc(O)c(O)c(OC(=O)c2cc(O)c(O)c(O)c2)c1)c1cc(O)c(O)c(OC(=O)c2cc(O)c(O)c(O)c2)c1 (some centres not stated)	7.9µM
O=C(COC(=O)Cc1ccccc1F)Nc1ccc(F)cc1F	0
O=C1CCC=C1C(O)CCc1ccccc1 (configuration not stated)	0
COc1cc(C(=O)O)ccc1O	0
COC(=O)[C@H](COC(C)(C)C)NC(=O)O[C@@H]1Cc2cc(OC)ccc2O[C@H]1c1cccc(OC)c1	0
O=C(/C=C/c1cccnc1)c1cc(F)ccc1O	0
